PfHsp40 rescue = rescue of yeast from PfHsp40 toxicity, primary screen, S. cerevisiae, ATP luminescence | S. cerevisiae expressing PfHsp40, growth rescue | growth rescue, % at 12.5 µM | 0.68% of 340,000 active | AID 504582, 2011; in the data active = growth rescue above about 28%, passing the limit was not always enough;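 also: yeast W303a lacking pdr1 and pdr3 grown in galactose medium; growth measured after three days at 30 °C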
PrP UTR inh = inhibition of PrP 5' UTR reporter expression; inhibition, % (concentration not given with the values); cell-based PrP 5' UTR mRNA reporter, plate reader; AID 488862, 2010; 0.35% of 340,000 active; in the data active = inhibition above about 52%
FadD28 FP inh = inhibitors of FadD28 bisubstrate probe binding, primary screen, biochemical, fluorescence polarization, single point. Mycobacterium tuberculosis FadD28 fatty-acid-AMP ligase. inhibition, % at 12.5 µM. 0.22% of 360,000 active; in the data active = inhibition above about 8.5%, passing the limit was not always enough
TcdB GH inh = TcdB glycohydrolase inhibitors, primary screen, biochemical, single point, plate reader; Toxin B (Clostridioides difficile), P18177; TcdB glycohydrolase enzymatic assay; inhibition, % at 9.99 µM; 0.24% of 350,000 active; AID 652162, 2013; in the data active = inhibition above about 10%
Mtb BioA inh = M. tuberculosis BioA enzyme inhibitors, primary screen, biochemical, plate reader, single point, HTS; 7,8-diaminopelargonic acid synthase BioA (Mycobacterium tuberculosis); purified M. tuberculosis BioA enzyme; inhibition, % at 9.99 µM; 0.096% of 360,000 active; in the data active = inhibition above about 40%
Y pestis TopoI = Yersinia pestis topoisomerase I inhibitors, primary screen, biochemical, cleavage product accumulation, plate reader, single point; DNA topoisomerase I (Yersinia pestis CO92); Y. pestis Topo-I cleavage product accumulation; activity, % at 10 µM; 0.064% of 360,000 active; AID 504884, 2011; in the data active = activity above about 50%, passing the limit was not always enough
Large screens that a line does not name were inactive. An excerpt weighted towards active compounds, which were near 1.2% of everything screened.

Cc1ccc(-n2sc3ccccc3c2=O)cc1	PfHsp40 rescue 80 (no result: TcdB GH inh, Mtb BioA inh)
COCC#Cc1cnc2c(c1)C(=O)N([C@@H](C)CO)C[C@@H](C)[C@H](CN(C)Cc1ccc(F)cc1)O2	none (no result: PfHsp40 rescue, PrP UTR inh, FadD28 FP inh, Y pestis TopoI)
CO[C@H]1CN(C)C(=O)c2ccc(NC(=O)C3CC3)cc2OC[C@H](C)N(CC2CCOCC2)C[C@H]1C	none (no result: PfHsp40 rescue, PrP UTR inh, FadD28 FP inh, Y pestis TopoI)
CCOC(=O)NC(=O)/C(C#N)=N\Nc1cccc(OC)c1	none (no result: Mtb BioA inh)
C[C@@H]1CN([C@@H](C)CO)C(=O)c2cccc(NS(=O)(=O)c3ccc(Cl)cc3)c2O[C@H]1CN(C)S(=O)(=O)c1cn(C)cn1	none (no result: PfHsp40 rescue, PrP UTR inh, FadD28 FP inh, TcdB GH inh, Y pestis TopoI)
O=C(C[C@H]1C=C[C@@H](NS(=O)(=O)c2ccc(F)cc2)[C@H](CO)O1)NCCc1ccncc1	none (no result: PfHsp40 rescue, PrP UTR inh, FadD28 FP inh, Y pestis TopoI)
CS(=O)(=O)N1c2cccc3cccc(c23)S1(=O)=O	PfHsp40 rescue 48
COc1ccc(C(=O)CCC(=O)NCCc2ccccc2F)cc1	none
CN(C)CCCNC(=O)C[C@@H]1CC[C@H]2[C@@H](COC[C@@H](O)CN2Cc2ccc(Cl)c(Cl)c2)O1	none (no result: PfHsp40 rescue, PrP UTR inh, FadD28 FP inh, Y pestis TopoI)
CC1CCc2sc(-c3n[nH]c(=S)o3)cc2C1 (stereo not given)	PfHsp40 rescue 330 (no result: Mtb BioA inh)
CCCCC[C@H]1CCCCC[C@H](O)C[C@H](O)[C@@H](O)/C=C/C(=O)O1	none (no result: PfHsp40 rescue, PrP UTR inh, FadD28 FP inh, Mtb BioA inh, Y pestis TopoI)
CCOC(=O)C1CCN(C(=O)c2cc3c(=O)n4ccccc4nc3s2)CC1	none
CO[C@H]1CN(C)C(=O)c2cc(NC(=O)NC3CCCCC3)ccc2OC[C@H](C)N(CC2CC2)C[C@H]1C	none (no result: PfHsp40 rescue, PrP UTR inh, FadD28 FP inh, Y pestis TopoI)
O=C(CN1C(=O)S/C(=C\c2ccc(O)c([N+](=O)[O-])c2)C1=O)Nc1ccc(N2CCOCC2)cc1	none
CC(/C=N/n1c(-c2ccncc2)n[nH]c1=S)=C\c1ccco1	TcdB GH inh 19
C/C(=N\NC(=S)NCCc1ccccc1)c1ccc(C)cc1	PfHsp40 rescue 30 (no result: TcdB GH inh)
COc1cc(C2c3cc4c(cc3CC3COC(=O)C32)OCO4)cc(OC)c1OC (stereo not given)	none
CCn1c(=O)c(C(=O)NNC(=O)c2ccccc2)c(O)c2ccccc21	PfHsp40 rescue 168
CCc1c(C2(O)CCCCC2)[nH]c2ccc(C(F)(F)F)cc12	PfHsp40 rescue 351
O=C(Nc1ccc(O)cc1)/C(=C\c1cccs1)NC(=O)c1ccccc1	TcdB GH inh 19 (no result: Mtb BioA inh)
Cc1occc1C(=O)NC(C)C12CC3CC(CC(C3)C1)C2 (stereo not given)	PfHsp40 rescue 105 (no result: Mtb BioA inh)
CC(=O)OC1CC2OC3C=C(C)CCC3(C)C1(C)C21CO1 (stereo not given)	none (no result: PfHsp40 rescue, PrP UTR inh)
O=[N+]([O-])c1ccc(S(=O)(=O)c2ccccc2)nc1	PfHsp40 rescue 289
C/C=C/c1cnc2c(c1)C(=O)N([C@@H](C)CO)C[C@H](C)[C@@H](CN(C)C(=O)NC1CCCC1)O2	none (no result: PfHsp40 rescue, PrP UTR inh, FadD28 FP inh, Y pestis TopoI)
O=P(c1ccccc1)(c1ccccc1)c1nc(-c2ccccc2)oc1N1CCOCC1	Y pestis TopoI 58
CCN(CC)c1ccc(/C=C2\C(=O)c3ccc(C(=O)O)cc3C2=O)cc1	FadD28 FP inh 25 (no result: TcdB GH inh, Mtb BioA inh)
Clc1ccc(-c2nc(-c3ccccn3)no2)cc1Cl	none (no result: TcdB GH inh)
O=C(C[C@@H]1CC[C@@H](NC(=O)c2cccc(F)c2)[C@@H](CO)O1)NCc1ccccc1	none (no result: PfHsp40 rescue, PrP UTR inh, FadD28 FP inh, Y pestis TopoI)
COCC(=O)N1CC[C@@H]2[C@H]1c1cc(-c3ccccc3)ccc1N(C)[C@H]2CO	TcdB GH inh 11 (no result: PfHsp40 rescue, PrP UTR inh, FadD28 FP inh, Mtb BioA inh, Y pestis TopoI)
CC(=O)N(C)C[C@@H]1Oc2ncc(C#C[C@@H](C)O)cc2C(=O)N([C@@H](C)CO)C[C@@H]1C	none (no result: PfHsp40 rescue, PrP UTR inh, FadD28 FP inh, Y pestis TopoI)
O=C(C[C@@H]1CC[C@@H]2[C@H](COC[C@@H](O)CN2Cc2cc(F)cc(F)c2)O1)NC1CCC1	none (no result: PfHsp40 rescue, PrP UTR inh, FadD28 FP inh, Y pestis TopoI)
CC(OC(=O)C1=COCCO1)C(=O)c1ccc(Br)cc1 (stereo not given)	TcdB GH inh 14
Oc1c(CN2CCCCC2)ccc2cccnc12	PfHsp40 rescue 47

Screening results: PubChem, Broad Institute
